Reference: publication PMC5700166
Numbering of substitutions follows the chain as printed.

Legend:
Test in all cases: protein-binding microarray (PBM); PBM: ~300 nM protein, 6 mM HEPES pH 7.8, 80 mM KCl, 0.5 mM EDTA, 0.5 mM EGTA, 6% glycerol, 35 ng/ul poly-dIdC, 1% milk, 1 h, room temperature; Ap Aiptasia and Nv Nematostella (sea anemones) / Co Capsaspora / Aq Amphimedon (sponge) / Dm Drosophila / Hu human; RHD is the Rel homology domain; high values mean tight binding
Settings in all cases: dsDNA, one strand shown
[1] = target: T1, GST-Ap-NF-kB RHD (Exaiptasia pallida (Aiptasia), UniProt A0A913YAJ5 2-422)
T1 sequence: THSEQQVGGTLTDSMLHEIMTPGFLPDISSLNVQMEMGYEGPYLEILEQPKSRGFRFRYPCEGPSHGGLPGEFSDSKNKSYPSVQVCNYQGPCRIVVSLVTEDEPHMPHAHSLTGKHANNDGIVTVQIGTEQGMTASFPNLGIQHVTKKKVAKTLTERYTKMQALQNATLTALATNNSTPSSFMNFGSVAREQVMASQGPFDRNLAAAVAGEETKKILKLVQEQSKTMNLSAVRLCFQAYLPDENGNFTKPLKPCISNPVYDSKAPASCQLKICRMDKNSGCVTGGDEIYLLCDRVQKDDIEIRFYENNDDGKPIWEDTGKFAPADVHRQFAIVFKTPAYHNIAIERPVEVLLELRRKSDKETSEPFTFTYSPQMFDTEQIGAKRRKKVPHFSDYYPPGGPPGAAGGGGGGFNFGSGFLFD

[2] = target: T2, GST-Nv-NF-kB (Cys allele) (Nematostella vectensis, UniProt E5G601 2-411)
T2 sequence: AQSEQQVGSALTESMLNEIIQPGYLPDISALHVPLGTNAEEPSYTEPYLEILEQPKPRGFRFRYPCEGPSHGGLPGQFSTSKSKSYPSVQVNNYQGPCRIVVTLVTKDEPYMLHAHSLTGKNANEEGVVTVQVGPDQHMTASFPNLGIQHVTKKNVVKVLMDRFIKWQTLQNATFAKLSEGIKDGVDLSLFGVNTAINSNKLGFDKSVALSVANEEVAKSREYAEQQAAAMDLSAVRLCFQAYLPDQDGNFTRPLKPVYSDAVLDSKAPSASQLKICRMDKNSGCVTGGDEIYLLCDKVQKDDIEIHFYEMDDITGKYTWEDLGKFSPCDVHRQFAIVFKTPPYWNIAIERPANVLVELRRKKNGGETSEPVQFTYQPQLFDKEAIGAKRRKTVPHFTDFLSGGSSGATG

[3] = target: T3, GST-Nv-NF-kB (Ser allele) (Nematostella vectensis, UniProt A7UNT2 2-411)
T3 sequence: T2 sequence with Q21R, C66S, S207N, E215Q, V217A, E225K, A268E, D399E

[4] = target: T4, GST-Co-NF-kB (Capsaspora owczarzaki, UniProt F1ARL5 200-546)
T4 sequence: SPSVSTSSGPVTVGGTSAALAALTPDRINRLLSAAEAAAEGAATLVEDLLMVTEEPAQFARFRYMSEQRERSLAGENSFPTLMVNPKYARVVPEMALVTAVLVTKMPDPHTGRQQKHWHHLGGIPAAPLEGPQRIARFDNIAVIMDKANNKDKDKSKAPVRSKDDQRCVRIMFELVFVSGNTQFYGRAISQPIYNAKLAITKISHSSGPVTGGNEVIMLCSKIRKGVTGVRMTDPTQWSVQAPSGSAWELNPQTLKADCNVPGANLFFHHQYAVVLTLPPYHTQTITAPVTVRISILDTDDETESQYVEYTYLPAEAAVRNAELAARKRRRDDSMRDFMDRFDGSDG

[5] = target: T5, GST-Dm-Relish (Drosophila melanogaster, UniProt Q94527 99-473)
T5 sequence: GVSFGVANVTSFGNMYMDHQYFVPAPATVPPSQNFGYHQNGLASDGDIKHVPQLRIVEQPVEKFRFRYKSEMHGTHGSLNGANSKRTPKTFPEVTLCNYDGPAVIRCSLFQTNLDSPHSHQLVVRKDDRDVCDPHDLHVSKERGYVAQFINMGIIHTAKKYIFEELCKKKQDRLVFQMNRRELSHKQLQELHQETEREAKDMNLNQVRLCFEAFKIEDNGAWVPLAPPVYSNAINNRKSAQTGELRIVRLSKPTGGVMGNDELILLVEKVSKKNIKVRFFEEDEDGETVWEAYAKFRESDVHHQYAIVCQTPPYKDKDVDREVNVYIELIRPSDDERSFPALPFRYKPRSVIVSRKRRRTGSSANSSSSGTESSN

[6] = target: T6, GST-Aq-NF-kB (Amphimedon queenslandica, UniProt A9Y5G7 2-389)
T6 sequence: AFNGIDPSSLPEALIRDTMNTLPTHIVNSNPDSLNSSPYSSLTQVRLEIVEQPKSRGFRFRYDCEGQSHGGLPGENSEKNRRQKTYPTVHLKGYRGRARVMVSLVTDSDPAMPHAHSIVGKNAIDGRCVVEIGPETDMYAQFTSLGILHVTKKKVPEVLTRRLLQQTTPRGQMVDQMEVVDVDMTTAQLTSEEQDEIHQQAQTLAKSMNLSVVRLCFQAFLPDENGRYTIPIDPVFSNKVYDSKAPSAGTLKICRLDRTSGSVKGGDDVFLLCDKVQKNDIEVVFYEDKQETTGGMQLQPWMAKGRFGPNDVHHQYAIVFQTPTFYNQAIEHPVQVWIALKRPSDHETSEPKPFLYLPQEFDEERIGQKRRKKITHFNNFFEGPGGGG

[7] = target: GST-Hu-p50 (Homo sapiens, UniProt P19838 7-356)
GST-Hu-p50, sequence (P19838 7-356): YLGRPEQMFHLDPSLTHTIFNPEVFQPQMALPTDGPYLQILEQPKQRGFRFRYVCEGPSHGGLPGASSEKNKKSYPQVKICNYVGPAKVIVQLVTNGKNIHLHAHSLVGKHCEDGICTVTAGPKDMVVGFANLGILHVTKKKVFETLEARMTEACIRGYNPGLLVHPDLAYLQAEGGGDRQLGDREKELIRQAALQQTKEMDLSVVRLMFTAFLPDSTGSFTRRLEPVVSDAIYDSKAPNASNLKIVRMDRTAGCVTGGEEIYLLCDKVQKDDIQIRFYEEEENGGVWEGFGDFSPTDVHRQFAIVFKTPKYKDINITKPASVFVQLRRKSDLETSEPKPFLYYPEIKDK

Sequence	binding signal [1]	binding signal [2]	binding signal [3]	binding signal [4]	binding signal [5]	binding signal [6]	binding signal [7]
CCGATTAACATCAGGGGATTCGATGATGTTAATCGGGTCTTGATTCGCTTGACGCTGCTG	5.58 z-score	5.21 z-score	7.7 z-score	2.24 z-score	3.8 z-score	3.6 z-score	5.33 z-score
CCGATTAACATCAGTAAATCCCATGATGTTAATCGGGTCTTGATTCGCTTGACGCTGCTG	1.49 z-score	1.09 z-score	1.18 z-score	1.48 z-score	7.4 z-score	2.3 z-score	1.94 z-score
CCGATTAACATCAAATACTCCCCTGATGTTAATCGGGTCTTGATTCGCTTGACGCTGCTG	6.1 z-score	5.48 z-score	6.09 z-score	6.89 z-score	3.34 z-score	5.29 z-score	4.01 z-score
CCGATTAACATCAGATATCCCCCTGATGTTAATCGGGTCTTGATTCGCTTGACGCTGCTG	7.25 z-score	6.62 z-score	7.52 z-score	6.39 z-score	5.78 z-score	5.89 z-score	5.59 z-score
CCGATTAACATCACGGGGCCCCCTGATGTTAATCGGGTCTTGATTCGCTTGACGCTGCTG	5.45 z-score	3.6 z-score	2.68 z-score	1.49 z-score	3.89 z-score	4.31 z-score	3.47 z-score
CCGATTAACATCAAGAACCCCCTTGATGTTAATCGGGTCTTGATTCGCTTGACGCTGCTG	7.4 z-score	6.12 z-score	7.11 z-score	1.5 z-score	8.56 z-score	6.48 z-score	6.86 z-score
CCGATTAACATCAGGAGTTCCCCTGATGTTAATCGGGTCTTGATTCGCTTGACGCTGCTG	8.41 z-score	9.9 z-score	7.6 z-score	5.41 z-score	9.69 z-score	9.11 z-score	6.51 z-score
CCGATTAACATCAAATTTTCCCCTGATGTTAATCGGGTCTTGATTCGCTTGACGCTGCTG	7.95 z-score	9.83 z-score	12.2 z-score	11.6 z-score	5.18 z-score	7.36 z-score	6.86 z-score
CCGATTAACATCAGGGGTTCCCATGATGTTAATCGGGTCTTGATTCGCTTGACGCTGCTG	4.04 z-score	2.36 z-score	1.37 z-score	1.64 z-score	10 z-score	4.49 z-score	2.64 z-score
CCGATTAACATCAGGGGGGTGGATGATGTTAATCGGGTCTTGATTCGCTTGACGCTGCTG	4.23 z-score	3.15 z-score	4.75 z-score	3.78 z-score	3.78 z-score	4.03 z-score	4.19 z-score
CCGATTAACATCAAAAAACCCCCTGATGTTAATCGGGTCTTGATTCGCTTGACGCTGCTG	12.1 z-score	11.4 z-score	12.1 z-score	5.28 z-score	11.4 z-score	9.82 z-score	8.38 z-score
CCGATTAACATCAAGGGGGATTCTGATGTTAATCGGGTCTTGATTCGCTTGACGCTGCTG	9.03 z-score	8.85 z-score	10.3 z-score	4.93 z-score	8.21 z-score	7.13 z-score	7.71 z-score
CCGATTAACATCAGAGTATTCCCTGATGTTAATCGGGTCTTGATTCGCTTGACGCTGCTG	3.08 z-score	2.98 z-score	3.2 z-score	2.71 z-score	2.22 z-score	3.06 z-score	1.6 z-score
CCGATTAACATCAAACACCCCCTTGATGTTAATCGGGTCTTGATTCGCTTGACGCTGCTG	4.95 z-score	5.25 z-score	5.61 z-score	3.04 z-score	5.63 z-score	6.03 z-score	5.5 z-score
CCGATTAACATCAGGGAAAACAATGATGTTAATCGGGTCTTGATTCGCTTGACGCTGCTG	3.05 z-score	4.96 z-score	6.37 z-score	5.48 z-score	1.47 z-score	3.34 z-score	3.66 z-score
CCGATTAACATCACGGGAATACCTGATGTTAATCGGGTCTTGATTCGCTTGACGCTGCTG	4.13 z-score	3.29 z-score	2.87 z-score	3.47 z-score	6.3 z-score	5.81 z-score	1.75 z-score
CCGATTAACATCAGGAGTGTCCCTGATGTTAATCGGGTCTTGATTCGCTTGACGCTGCTG	2.12 z-score	2.48 z-score	1.44 z-score	1.05 z-score	1.23 z-score	4.83 z-score	1.29 z-score
CCGATTAACATCAAGGGGGATTATGATGTTAATCGGGTCTTGATTCGCTTGACGCTGCTG	8.36 z-score	7.48 z-score	8.59 z-score	4.73 z-score	6.5 z-score	6.85 z-score	7.48 z-score
CCGATTAACATCAGGGAGAACCCTGATGTTAATCGGGTCTTGATTCGCTTGACGCTGCTG	4.28 z-score	3.85 z-score	1.28 z-score	1.72 z-score	4.39 z-score	6.47 z-score	2.75 z-score
CCGATTAACATCACATTTCCCCCTGATGTTAATCGGGTCTTGATTCGCTTGACGCTGCTG	6.84 z-score	6.99 z-score	10.2 z-score	9.84 z-score	4.03 z-score	5.23 z-score	6.55 z-score
CCGATTAACATCAGGGAAAGTACTGATGTTAATCGGGTCTTGATTCGCTTGACGCTGCTG	3.95 z-score	6.4 z-score	6.18 z-score	2.93 z-score	8.65 z-score	7.76 z-score	5.43 z-score
CCGATTAACATCAGGGACTGCCCTGATGTTAATCGGGTCTTGATTCGCTTGACGCTGCTG	4.31 z-score	4.95 z-score	3.06 z-score	1.04 z-score	4.22 z-score	7.19 z-score	4.14 z-score
CCGATTAACATCAAAAAATTCCCTGATGTTAATCGGGTCTTGATTCGCTTGACGCTGCTG	6.84 z-score	10.3 z-score	9.33 z-score	5.79 z-score	8.53 z-score	8.5 z-score	6.48 z-score
CCGATTAACATCAGGAATCCCCATGATGTTAATCGGGTCTTGATTCGCTTGACGCTGCTG	8.61 z-score	8.08 z-score	7.76 z-score	3.4 z-score	9.13 z-score	6.35 z-score	6.22 z-score
